In this test the target is Cytochrome P450 3A7 (Homo sapiens) (UniProt P24462). Description: Cytochrome P450 family 3 subfamily A member 7 (CYP3A7) small molecule antagonists: luciferase biochemical qHTS assay (AID 1963596). Note: nearly all actives have a fitted effect of over 40% in size. The following applies: P450-Glo CYP3A7 enzyme luminescence, 1 h; series mostly up to 57.4 µM. A digest of the protocol: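 Luminescence from luciferin released by CYP3A7 from a proluciferin substrate, read 20 min after detection reagent. Compound and enzyme-substrate mix sat 10 min before NADPH regeneration solution; reaction ran 1 h at room temperature.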

Results filed as inconclusive are left out. A call without a number means that no potency is given here. Calls of active or inactive are those of the source. Calls come from the whole dose curve; as a rule, active = well fitted inhibition curve with a large enough effect; inconclusive = small, poorly fitted or top-dose-only effect; inactive = no such curve, though single readings can be large or run the other way.

We go through 13 molecules from PubChem BioAssay (NCATS).

Cytochrome P450 3A7 (Homo sapiens), sequence (P24462 whole entry, looked up): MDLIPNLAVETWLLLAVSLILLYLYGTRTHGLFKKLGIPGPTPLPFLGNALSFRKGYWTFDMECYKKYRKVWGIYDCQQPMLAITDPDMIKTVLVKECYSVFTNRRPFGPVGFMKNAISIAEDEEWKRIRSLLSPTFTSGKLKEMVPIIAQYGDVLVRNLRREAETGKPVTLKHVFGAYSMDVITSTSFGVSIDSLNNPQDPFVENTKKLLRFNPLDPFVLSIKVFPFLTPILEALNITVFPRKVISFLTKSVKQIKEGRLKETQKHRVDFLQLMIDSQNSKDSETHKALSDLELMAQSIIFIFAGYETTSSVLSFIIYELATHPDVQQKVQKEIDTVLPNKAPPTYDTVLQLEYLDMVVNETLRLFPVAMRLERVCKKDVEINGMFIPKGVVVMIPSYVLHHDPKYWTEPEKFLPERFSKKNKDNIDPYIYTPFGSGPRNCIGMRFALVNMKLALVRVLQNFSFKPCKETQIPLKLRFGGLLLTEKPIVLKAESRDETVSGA

In the case of `COc1ccc(NC(=O)c2ccc(-c3ccc(C(=N)N)cc3C)cc2)cc1N1CCN(C)CC1`, the Potency entry was “inactive”.

As for `CC1(O)CCC(C(C)(C)O)CC1` (stereo not drawn), the Potency result was “inactive”.

For `C=CC1=C(C(=O)O)N2C(=O)[C@@H](NC(=O)/C(=N\OCC(=O)O)c3csc(N)n3)[C@H]2SC1`, the Potency entry is “inactive”.

Turning to `Cc1ccc(S(=O)(=O)Nc2nc3n(n2)C(c2ccc(F)cc2)C=C(c2ccccc2)N3)cc1` (stereo not drawn), the Potency entry was “inactive”.

For `O=C(Nc1cccc(C2=NCCN2)c1)Nc1cccc(C2=NCCN2)c1`, the Potency entry was “inactive”.

For the molecule `CC(C)c1cccc(O)c(=O)c1`, the Potency entry is “inactive”.

On to `Cc1ccc(C)c(Nc2nc3nonc3nc2Nc2cccc(C)c2C)c1`, for which the Potency result was “inactive”.

Turning to `Cc1ccc(CNC(=O)C2CCN(S(=O)(=O)c3c(C)noc3/C=C/c3ccccc3F)CC2)o1`, the Potency entry is “inactive”.

`Cc1cc(C)cc(NC(=O)Cn2c(=O)n(-c3ccc(C)c(C)c3)c(=O)c3oc4ccccc4c32)c1`: the Potency result was “inactive”.

Regarding `CN1CC2CN(c3ccc4oc5ccccc5c(=O)c4c3)CC2C1` (stereo not drawn), the Potency entry is “inactive”.

`COc1ccc(CC(=O)Nc2c(C(=O)N3CCN(c4ccccc4F)CC3)oc3ccccc23)cc1OC`: the Potency entry was “inactive”.

As to `CN(C)c1ccc(C(=C2C=CC(=[N+](C)C)C=C2)c2c(O)c(S(=O)(=O)[O-])cc3cc(S(=O)(=O)O)ccc23)cc1`, the Potency entry was “inactive”.

In the case of `CN[C@H](CC(C)C)C(=O)N[C@H]1C(=O)N[C@@H](CC(N)=O)C(=O)N[C@H]2C(=O)N[C@H]3C(=O)N[C@H](C(=O)N[C@H](C(=O)O)c4cc(O)cc(O)c4-c4cc3ccc4O)[C@H](O)c3ccc(c(Cl)c3)Oc3cc2cc(c3O[C@@H]2OC(CO)[C@@H](O)[C@H](O)[C@@H]2O[C@H]2C[C@](C)(N)[C@H](O)[C@H](C)O2)Oc2ccc(cc2Cl)[C@H]1O` (stereo partly drawn), the Potency entry is “inactive”.
